Compound activity as filed in PubChem.
Pf Dd2 growth – qHTS Primary assay for Inhibitors of Plasmodium falciparum Dd2 growth in vitro | Potency, µM (doses to about 28.9 µM), for the others: at the top dose activity, negative = inhibition, hits mostly inhibitors | 4.3% of 120,000 active | P. falciparum Dd2 growth, SYBR Green, 72 h; active = well fitted inhibition curve with a large enough effect;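 also: plate controls were DMSO vehicle for no effect and reference drug for full effect; nearly all actives have a fitted effect of over 65% in size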
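Infected erythrocytes (Dd2, 0.3% parasitemia, 2.5% hematocrit final) are added to compound in RPMI-1640/Albumax II medium, grown 72 h at 37C in low oxygen, then lysed with saponin/Triton-X containing SYBR Green and read by fluorescence.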
Starred values were filed as active, the others as inactive; i = inactive; ! = not active in a repeat; [ ] = another dose, or the depositor's remark. The entries come from a sample that favours hits as a whole. Potency is read from the fitted curve at half-maximal effect.

SMILES	Pf Dd2 growth
CCOc1ccc(-n2c(C)nc3cc(C(=O)NCCC4=CCCCC4)ccc32)cc1	-7.4%
COc1ccc(C(=O)N2CCC3(CC2)NC(=O)N(Cc2ccccc2)C3=O)cc1OC	i
Cc1cc(C)c2c(-n3cccc3)c(C(=O)NCCc3ccccc3)sc2n1	-6.5%
O=C(CCC[C@H]1NC[C@@H]2CC1CN(Cc1ccccc1)C2)N1CCCC1	-5.9%
O=C(c1cn2cc(-c3ccccc3Cl)n(CC3CC3)c(=O)c2n1)N1CC[C@@H](O)C1	i
Cc1ccccc1C(=O)NC(C(=O)NC(C)C(C)C)C1CCN(C(=O)c2cccs2)CC1 (centres undefined)	i
COCCC(=O)N1CCC(c2noc(C3CC3)n2)C1 (centres undefined)	i[5.79 µM]
O=C1CO[C@H]2CN(Cc3ccc(C(F)(F)F)cc3)C[C@H]2N1	-26.7%[44.1 µM]
COc1ccccc1C(=O)N1CCN(c2cc(-c3ccc(F)cc3)[nH]n2)CC1	i
Cn1cc(C(=O)N2CCCCCCNC(=O)[C@@H]3C[C@@H](c4nc(Cc5ccccc5)no4)C[C@@H]32)cn1	-2.2%
COCc1ccc(CN[C@H]2C[C@@H](Cc3cc(CN4CCCCC4)on3)C2(C)C)o1	11.2µM*
O=C(c1ccncc1)N1C2CCC1CN(c1ccc(C(F)(F)F)cc1)C2	-9.9%
O=C(c1cnn2ncccc12)N1CCOCC1	24.3%[44.1 µM]
Cc1cccc(Cn2c(CNC(=O)c3ccccc3)nc3ccccc32)c1	-5.3%
O=C(N[C@@H]1COCC[C@@H]1Oc1ccc(F)cc1)c1cccn2cnnc12	-8.7%
O=C(CCc1ccnc(N2CCCC2)c1)N1CCN(c2cccc(Cl)c2)CC1	5.01µM*
CCOC(=O)c1c(C)oc2ccc(N(C(C)=O)S(=O)(=O)c3c(C)cc(C)cc3C)cc12	2.9%
COc1cc(NC(=O)Cn2c(N3CCN(c4ccccc4)CC3)nc(C)cc2=O)cc(OC)c1	6.31µM*
COc1ccc(CC(=O)N2CC(=O)Nc3ccc(Br)cc3C2c2ccc(F)cc2)cc1 (centres undefined)	-17.6%
O=C(Nc1cccc(F)c1)c1cnc2c(c1)N(C(=O)Cc1cccc(C(F)(F)F)c1)CCC2	11.2µM*
CC(=O)N1CCC(Cc2ncc(C)n2Cc2ccccc2)C1 (centres undefined)	-13.5%
O=C1CCN(C(=O)C2CCN(C(=O)c3ccoc3)CC2)CCCCCCN1	-6.9%
O=C1NCCCCCCN(Cc2ccncc2)[C@@H]2CN(C(=O)NCc3ccccc3)CC[C@@H]12	i
O=C1OCC2(CCN(Cc3ccccc3O)C2)N1Cc1ccccc1 (centres undefined)	10µM*
CN(C)CCCNC(=O)c1cc2c(n1C)CCN(Cc1ccc(F)cc1)C2	-19.7%
SMILES	Pf Dd2 growth
Cc1nc(CCNC(=O)Nc2cccc(F)c2C)no1	-19.5%
CN1Cc2cccn2CC1CNC(=O)Cc1ccccc1 (centres undefined)	-18.9%
Cc1noc(-c2ccc(OC3CN(C(=O)Cc4cccs4)C3)cc2)n1	26.3%[5.79 µM]
CCCN1C(=O)CN(C2CCCCC2)C(=O)C1c1ccc(OC)c(OC)c1 (centres undefined)	39.3%
COc1ccc(NC(=O)c2sc3nc(C)c(C(=O)Nc4ccc(C)cc4C)c(-c4ccc(C)o4)c3c2N)cc1	8.91µM*
CCCC(=O)N1Cc2ccccc2CC2(CCN(CC)C2)C1 (centres undefined)	-13.5%[44.1 µM]
CCS(=O)(=O)N1C[C@@H](COC)[C@H](c2nc(C3CC3)no2)C1	i
CC(C)NC(=O)C[C@@H]1C[C@H]2O[C@H](CNC3CCNCC3)[C@@H](O)[C@H]2O1	14.9%[44.1 µM]
CCCN1CCN(c2cc3c(cc2F)c(=O)c(S(=O)(=O)c2ccc(Cl)cc2)cn3C)CC1	10µM*
COc1ccc(-c2onc(C)c2C(=O)NCc2ccccc2)cc1	-19.5%
Cc1nnc(N2CCC(C(=O)NCc3cccc(Cl)c3)CC2)c2nn(-c3ccccc3)c(C)c12	-1.4%
O=C(c1ccc(=O)[nH]n1)N1CCc2ncnc(N3CCOCC3)c2CC1	3.5%
Cc1cc(Cl)ccc1S(=O)(=O)N1CCCC1c1nncn1-c1ccccc1 (centres undefined)	-16.3%
CCOc1ccc(C(=O)N2CC(=O)Nc3ccc(F)cc3C2c2ccc(F)cc2)cc1 (centres undefined)	8.8%
CC1=NS(=O)(=O)N(Cc2ccccc2)C=C1C(=O)OCC1CC1	47.9%
CN(Cc1cccnc1)C(=O)CCC[C@H]1NC[C@@H]2C[C@H]1CN(Cc1ccccc1)C2	-8.7%
Cc1ccc(-n2ncc(C(=O)N3CCN(C(=O)c4ccco4)CC3)c2C2CCN(C(=O)OC(C)(C)C)CC2)cc1	-18.9%
CN1C(=O)C2(CCN(C(=O)c3ccccc3)C2)c2ccccc21 (centres undefined)	-15.2%[44.1 µM]
CCCCN(CC)CCCNC(=O)c1cn(CC(C)C)c(=O)c2c1c1ccccc1n2C	7.08µM*
Cc1ccc(-c2cc(N3CCC(CNC(=O)c4ccc(=O)[nH]c4)CC3)n[nH]2)cc1	12.6µM*
COc1ccccc1NC(=O)Cn1ccn(-c2cc(C)cc(C)c2)c(=O)c1=O	65.3%
Cc1ccc(C(=O)N2CCC3(CC2)NC(=O)N(Cc2ccccc2)C3=O)cc1	40.9%
Clc1ccccc1-c1nc(Nc2ccccc2)nc2ccc(Br)cc12	-17.4%
O=C(CC1CCOCC1)NCc1ccccc1F	7.1%
